# Data published in PubChem BioAssay (Tox21).
# Records with an inconclusive call do not appear. Values without a mark were called inactive. The source made the active and inactive calls. Calls come from the whole dose curve; as a rule, active = well fitted activation curve with a large enough effect in the signal ratio in the repeat runs (not every such curve was filed as active); inconclusive = weak or mixed curves; inactive = flat fitted curve, though single readings scatter; the % refers to the signal ratio.
# Assay: qHTS assay to identify small molecule agonists of H2AX (AID 1224845)
# Conditions: CHO-K1 phospho-H2AX Ser139 HTRF, 3 h; series mostly up to 154 µM; activation (H2AX phosphorylation): at the top concentration
# Source text: National Center for Advancing Translational Sciences [NCATS]
# NIH Chemical Genomics Center [NCGC]
# U.S. Environmental Protection Agency [EPA]
# National Institutes of Environmental Health Sciences [NIEHS]
# National Toxicology Program [NTP]
# U.S. Food and Drug Administration [FDA]
# HTRF phospho-H2AX (Ser139) assay (Cisbio Bioassays, US) enables the quantitative detection of the histone variant H2AX when phosphorylated on serine 139. When double-stranded DNA breaks, either by ionizing radiation or endogenous physiological processes, H2AX becomes phosphorylated at Ser139. This phospho-Ser139 serves as a sensitive biomarker for the detection of such breaks, localizing the site of DNA repair. So, HTRF phospho-H2AX Ser139 is a pertinent assay to study genome stability, the cell cycle, DNA repair, and it serves as a biomarker for cancer, and to understand aging. Wild type CHO-K1 cells were used to identify the inducers of Phospho-H2AX Ser 139 from the Tox21 10K compound collections.
# Tox21 Assay Protocol Summary:
# The CHO-K1 cells suspended in culture medium containing 10% FBS were dispensed at 1000 cells/ 3 ul/well in 1536-well white wall/solid bottom plates (Greiner Bio-One North America, NC) using a Multidrop Combi (Thermo Fisher Scientific Inc., Waltham, MA). After the assay plates were incubated at 37C overnight, 23 nl of compounds at 15 concentrations (from 5-48 columns) or positive control (from 1 to 4 columns) were transferred to the assay plates using a Pintool station (Wako, San Diego, CA) into each well resulting in a final DMSO concentration of 0.76%. After 3hr incubation at 37C, 1 uL/well Supplemented Lysis buffer (diluted 100 fold blocking reagent in lysis buffer) (HTRF Phospho-H2A.X (S139) Assay kit from Cisbio US Inc., Bedford, MA) was added using a Flying Reagent Dispenser (FRD) (Aurora Discovery, CA). After 10sec spin at 1000 rpm in a plate centrifuge, the assay plates were incubated at room temperature for 30 min. Then followed by the addition of 1 uL/well detection buffer (containing a mixture of two antibodies, one labeled with cryptate, Anti pH2AX (S139)-K and another labeled with d2, Anti H2AX-d2) using FRD. After incubation at room temperature for 24 hr, the time resolved fluorescence at excitation 320 nm and emissions at 665 nm and 620 nm was measured using an Envision plate reader (PerkinElmer, Waltham, MA).
# % is set by controls: 0 for no effect and ±100 for the full control effect; potency is the fitted concentration of half-maximal effect.
Structure (SMILES),activation (H2AX phosphorylation),Potency
CN(C[C@@H](CC[N+]12CCC(C3CCCCC3)(CC1)CC2)c1ccc(Cl)c(Cl)c1)C(=O)c1cc(C(F)(F)F)cc(C(F)(F)F)c1,-4.87%,
O[Si](c1ccccc1)(c1ccccc1)c1ccccc1,-3.63%,
CC(C)c1ccc2sc3ccccc3c(=O)c2c1,-4.26%,
CCNc1nc(NC(C)(C)C)nc(OC)n1,3.8%,
CCCCC/C=C\C=C\C(=O)OCC,,59 µM (active)
C=CC(C)(C)O,-2.82%,
C/C=C/C(=O)C1=C(C)C=CCC1(C)C,-5.31%,
NC(=O)c1ccccc1Cl,-0.0099%,
CC1(C)[C@H](C(=O)OCc2cccc(Oc3ccccc3)c2)[C@@H]1C=C(Cl)Cl,-2.86%,
N#CCCOCCC#N,-1.37%,
O=C(O)CN(CCCN(CC(=O)O)CC(=O)O)CC(=O)O,1.1% [at 31.6 µM],
C1CCSC1,-3.68%,
O=C(Nc1ccc([N+](=O)[O-])cc1)Nc1ccc([N+](=O)[O-])cc1 (tested in a mixture with another compound),-7.06% [at 70.9 µM],
C=CC(=O)OCCOC1C2CCC1C1CC=CC12 (stereo not given),-0.772% [at 31.6 µM],
CCC1(C)C(=O)N(Cl)C(=O)N1Cl (stereo not given),5.36%,
CC/C=C(\C)C=O,-0.621%,
Clc1ccc2c(Cl)ccnc2c1,-3.95%,
CC(C)C(=O)C(C)C,-0.255%,
CCn1c2ccccc2c2ccccc21,4.96%,
COc1cc2ncnc(Nc3cccc(Cl)c3)c2cc1OC,1.29% [at 31.6 µM],

Structure (SMILES),activation (H2AX phosphorylation),Potency
c1ccc(C[P+](c2ccccc2)(c2ccccc2)c2ccccc2)cc1,4.02%,
Clc1cccc(Cl)n1,-2.51%,
Cc1ccc(C=O)cc1,-0.144% [at 70.9 µM],
CCCCCCCCCCCCN1CCCC1=O,-4.02%,
NC(=O)C1CO1 (stereo not given),-0.125%,
Cc1cc(C)c(O)c(C(C)(C)C)c1,1.39%,
CN1CCN(CCCN2c3ccccc3Sc3ccc(C(F)(F)F)cc32)CC1,4.67% [at 70.9 µM],
CCc1cccc(C)c1N(C(=O)CS(=O)(=O)O)C(C)COC (stereo not given),-0.12%,
CC1=C(/C=C/C(C)=C/C=C/C(C)=C\C(=O)O)C(C)(C)CCC1,2.04%,
CCCCCCCCCCCCCCCCCCNC(=O)OC1CCN(C(=O)OC[C@H](COC(=O)N(Cc2cccc[n+]2CC)C(=O)c2ccccc2OC)OC)CC1,-9.53% [at 70.9 µM],
COc1ccc(OC)c(N=Nc2c(O)ccc3ccccc23)c1,4.47%,
CCN(CC)c1ccc(C=O)c(O)c1,6.39%,
O=C1C=CC(=O)N1c1cccc(N2C(=O)C=CC2=O)c1,-7.53%,
Nc1c(Br)cc([N+](=O)[O-])cc1Br,1.21%,
CCCCCCCCCCCCCCCCC(C(=O)O)C(O)(CC(=O)O)C(=O)O (stereo not given),0.134% [at 70.9 µM],
O=c1cc[nH]cc1,-3.25%,
COc1cc(OC)nc(NC(=O)NS(=O)(=O)Nc2ccccc2C(=O)N(C)C)n1,0.25%,
C[C@H]1O[C@@H](O[C@H]2CC[C@@]3(C)[C@H](CC[C@@H]4[C@@H]3C[C@@H](O)[C@]3(C)[C@@H](C5=CC(=O)OC5)CC[C@]43O)C2)C[C@H](O)[C@@H]1O[C@H]1C[C@H](O)[C@H](O[C@H]2C[C@H](O)[C@H](O[C@@H]3O[C@H](CO)[C@@H](O)[C@H](O)[C@H]3O)[C@@H](C)O2)[C@@H](C)O1,-0.836% [at 70.9 µM],
O=C1OCc2ccccc21,2.75%,
CCCCCCCCc1ccc(Nc2ccc(CCCCCCCC)cc2)cc1,-2.1% [at 70.9 µM],
